HP1b chromo inh – HTS for Inhibitors of HP1-beta Chromodomain Interactions with Methylated Histone Tails; AlphaScreen HP1-beta / biotin-H3K9me3 peptide binding; AID 540317, 2011; 0.56% of 390,000 active; Potency, µM (highest dose often 114 µM), usual class: inhibitors; note: nearly all actives have a fitted effect of over 70% in size
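Compound inhibition of the preformed complex between 50 nM HP1-beta and 50 nM biotinylated H3K9me3 peptide was read by AlphaScreen. Buffer was PBS pH 7.4 with 0.01% Tween-20. Incubations ran 30 min at room temperature, with 10 ug/mL donor/acceptor beads.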
G9a block – qHTS Assay for Inhibitors of Histone Lysine Methyltransferase G9a | 8.8% of 350,000 active | Potency, µM (top dose mostly 102 µM), usual class: inhibitors | AID 504332, 2011 | G9a H3K9 monomethylation, AlphaScreen, 2 h; note: nearly all actives have a fitted effect of over 75% in size
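Methyltransferase reactions run at room temperature for 2 h (20 nM enzyme, 500 nM biotin-H3K9 peptide, 20 uM SAM) after a 15 min compound preincubation; product detected by AlphaScreen beads and anti-H3K9me1 antibody.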
JMJD2A Tudor inh – qHTS Assay for Inhibitors of JMJD2A-Tudor Domain. Potency, µM (doses to about 114 µM), actives largely listed as inhibitors. AlphaScreen JMJD2A-Tudor / H3K4me3 peptide binding. Lysine-specific demethylase 4A (Homo sapiens), O75164. 4.4% of 390,000 active; note: nearly all actives have a fitted effect of over 50% in size
PLK1 PBD block – qHTS for Inhibitors of PLK1-PDB (polo-like kinase 1 - polo-box domain): Primary Screen. Serine/threonine-protein kinase PLK1 (Homo sapiens), P53350. Plk1 PBD binding of FITC phosphopeptide, fluorescence polarization. Potency, µM, most hits filed as inhibitors. 2.8% of 360,000 active; note: series mostly up to about 57 µM; nearly all actives have a fitted effect of over 65% in size
Target sequence (P53350 whole entry, looked up, the tested form may be a part): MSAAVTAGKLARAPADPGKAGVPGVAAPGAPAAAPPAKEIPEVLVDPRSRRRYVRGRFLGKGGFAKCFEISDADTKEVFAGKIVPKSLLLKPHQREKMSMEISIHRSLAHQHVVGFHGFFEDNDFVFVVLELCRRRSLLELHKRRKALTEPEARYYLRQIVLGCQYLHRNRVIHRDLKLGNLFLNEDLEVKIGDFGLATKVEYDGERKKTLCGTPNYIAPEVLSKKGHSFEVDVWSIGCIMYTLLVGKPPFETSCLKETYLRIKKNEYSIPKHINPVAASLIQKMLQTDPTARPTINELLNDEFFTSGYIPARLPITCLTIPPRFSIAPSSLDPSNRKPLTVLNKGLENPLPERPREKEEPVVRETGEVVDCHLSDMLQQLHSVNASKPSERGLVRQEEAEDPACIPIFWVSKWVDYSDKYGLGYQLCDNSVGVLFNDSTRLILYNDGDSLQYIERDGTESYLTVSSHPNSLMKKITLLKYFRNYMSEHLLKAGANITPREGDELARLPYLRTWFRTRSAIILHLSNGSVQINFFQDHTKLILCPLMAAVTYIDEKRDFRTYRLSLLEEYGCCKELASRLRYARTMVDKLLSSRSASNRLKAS
PI5P4Ka inh – qHTS for Inhibitors of phosphatidylinositol 5-phosphate 4-kinase (PI5P4K); PI5P4Kalpha enzyme, ADP-Glo luminescence, 60 min; hits give low values; max response, %; 1.2% of 330,000 active; active = max response of -50% or lower; inconclusive = between -30% and -50%; inactive = -30% or higher; note: value at the top dose of about 77 µM
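Compounds were pin-transferred onto PI5P4Kalpha and substrate in HEPES pH 7.4 buffer with EGTA, CHAPS and 5% DMSO. ATP (5 microM final) started the reaction, which ran 60 minutes at room temperature before ADP-Glo detection.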
BAZ2B inh – qHTS Assay for Inhibitors of BAZ2B | Potency, µM (top dose mostly 114 µM), most hits filed as inhibitors | 4.4% of 360,000 active | Bromodomain adjacent to zinc finger domain protein 2B (Homo sapiens), Q9UIF8 | AlphaScreen BAZ2B-H3K14Ac peptide displacement; note: nearly all actives have a fitted effect of over 60% in size
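Inhibition is scored as reduced AlphaScreen emission. The BAZ2B/b-H3(5-23)K14Ac complex (50 nM each) in PBS pH 7.4, 0.01% Tween-20 meets compound (up to 110 uM) for 30 min at RT before bead addition.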
Hits are given with their value; 0 = inactive; ? = inconclusive; - = no result given; [ ] = dose if it differs, or a comment. Only some compounds are listed: those with a hit (about 12% of all), similar ones and a draw of the others. Unless noted, calls come from the whole dose curve; as a rule, active = well fitted curve in the direction sought with a large enough effect; inconclusive = small, poorly fitted or top-dose-only effect, or another doubt; inactive = no such curve, though single readings can be large; an effect the other way counts as inactive or inconclusive.

SMILES	HP1b chromo inh	G9a block	JMJD2A Tudor inh	PLK1 PBD block	PI5P4Ka inh	BAZ2B inh
N#C/C(=C\C=C\c1ccccc1[N+](=O)[O-])C(=O)NCc1ccccc1	?	40µM	?	0	0	?
Cc1ccc(CN2C(=O)C[C@@H](NS(=O)(=O)c3ccc4ccccc4c3)C/C=C\C2c2ccc(C)cc2)cc1 (some centres not stated)	-	6.31µM	-	-	-	-
COc1ccc2c(=O)c3c(=O)n(Cc4ccco4)c(-c4ccc(C)cc4)nc3oc2c1	0	?	89µM	0	?	?
CSc1nn(Cc2ccccc2C)c(NC(C)=O)c1S(=O)(=O)c1ccc(C)cc1	0	0	0	-	-	0
COc1ccc([C@H]2CC(=O)C[C@@H](CCn3cc(C)nn3)O2)cc1	-	-	-	0	0	-
CC(=O)Nc1sc(N/N=C\c2ccco2)nc1-c1cccs1	14µM	5.6µM	?	?	0	?
O=C(c1ccc(C(=O)N2CCOCC2)nc1)N1CCOCC1	0	?	39.8µM	0	0	0
N#Cc1ccc(CN2CCCC3(CCN(C(=O)c4csnn4)CC3)C2)cc1	-	0[12.7 µM]	-	-	-	-
O=C(CNC(=O)c1cccc(-n2cccc2)c1)Nc1ccccc1Br	-	-	-	0	?	-
Fc1cccc(NC(=S)Nc2cccnc2)c1	0	?	0	?	0	0
CC1=NN(c2ccc(C)cc2)C(=O)/C1=C\c1ccc(Br)s1	?	?	0	0	0	0
CC1=C(/C=C/C(C)=C/C=C/C(C)=C/C(=O)O)C(C)(C)CCC1O (configuration not stated)	-	0	-	-	-	-
COc1ccccc1NS(=O)(=O)c1ccc2nc(CCl)[nH]c2c1	0	20µM	0	0	0	0
CCn1cnc2scc(-c3ccccc3)c2c1=O	0	0	0	0	0	0
Cn1c(-c2cccc3ccccc23)n[nH]c1=S	0	5µM	20µM	0	0	0
COCCn1c(=O)[nH]c2cc(C(=O)Nc3nnc(C)s3)ccc21	0	79.4µM	0	0	0	0
COCCCn1c(=S)[nH]c(C)c(C)c1=O	0	-	22.4µM	0	0	0
S=C(NCc1ccccc1)NCc1ccc(CNC(=S)NCc2ccccc2)cc1	0	0	0	0	0	0
CCOC(=O)CC(NS(=O)(=O)c1ccc2[nH]cc(C(=O)O)c(=O)c2c1)c1ccc(OCC)c(OC)c1 (configuration not stated)	50µM	10µM	22µM	?	0	28µM
C#CCOCCOCCOCCNc1nc(N2CCN(C(=O)CCCCCCCCCCNC(=O)[C@@H](CCC(=O)O)n3cc(CCCCCN)nn3)CC2)nc(N2CCN(C(=O)CCCCCCCCCCNC(=O)[C@H](CO)n3cc(CCCCCN)nn3)CC2)n1	0	0[2.33 µM]	?	0	-54.3	0
Cc1nccn1-c1ccc(NC(=O)[C@H]2O[C@@H](n3ccc(N)nc3=O)[C@H](O)[C@@H]2O)cc1	-	-	-	0	0	-
CCN1CCN(CC(=O)N2N=C(c3ccc(OC)cc3)CC2c2ccc(OC)cc2)C(=O)C1=O (configuration not stated)	0	0	79µM	27µM	0	0
CC(=O)Nc1sc(N/N=C/c2ccccc2F)nc1-c1ccc(C)cc1	0	14µM	?	0	0	0
COc1ccc(/C=C/C(=O)OCC(=O)NC(C)CCc2ccccc2)cc1OC (configuration not stated)	0	-	0	0	0	-
CCOC(=O)C(NC(=O)Nc1ccc(Cl)cn1)(Oc1ccc(F)cc1)C(F)(F)F (configuration not stated)	0	0	0	9.47µM	0	0
CCc1cccc(NC(=O)C(CC(C)C)NS(=O)(=O)c2ccc3c(c2)oc(=O)n3C)c1 (configuration not stated)	0	0	0	-	-	0
COc1cc(Cn2c3ccc(NC(=S)NCc4ccc(C)cc4)cc3c(=O)n2C)ccc1F	-	-	-	0	0	-
CCCCN(CC)c1nc(N)c(C#N)c(CC#N)c1C#N	0	0	0	0	-71	0
